Consider 13 compounds from PubChem BioAssay (NCI).

Test systems include SR leukemia; RPMI-8226 leukemia; OVCAR-8 ovarian; OVCAR-5 ovarian; OVCAR-4 ovarian; SK-OV-3 ovarian; IGROV1 ovarian; OVCAR-3 ovarian; HS 578T breast; NCI/ADR-RES ovarian.
Assay in all cases: NCI-60 one-dose screen, 48 h (100 = growth as untreated, 0 = no growth, -100 = all killed)
Common to all, as to settings: 10 µM unless noted

This is part of a sample that, as a whole, favours compounds with a hit. Of some 83,000 tested, about 20% had one in any assay.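 The endpoint reported here, percent growth, reads 100 for growth as untreated, 0 for no net growth and -100 for all cells dead.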 Unmarked numbers belong to inactive results. Activity calls are given as the source filed them. How the source made its calls: active means growth percent below 10; inactive means the rest.

As for `C/C(=N\Nc1cccc(Cl)n1)c1ccccn1`, the growth was 6.31% (active) in the assay with SR leukemia; 20.8% in the assay on RPMI-8226 leukemia; 20.2% in the assay on OVCAR-8 ovarian; 23.5% in the assay with OVCAR-5 ovarian; 10.5% with OVCAR-4 ovarian; 22.5% with SK-OV-3 ovarian. Further, the growth in the assay with IGROV1 ovarian is 17%; with OVCAR-3 ovarian, 26.7%; in the assay with HS 578T breast, 58.9%; in the assay with NCI/ADR-RES ovarian it was 0.96% (active).
As to `CCn1cnc(C[C@H](NC(=O)[C@@H](NC(=O)Nc2cc(C(F)(F)F)cc(C(F)(F)F)c2)C(C)(C)C)C(=O)OC)c1`, the growth with SR leukemia is -38.1% [100 µM] (active); in the assay on RPMI-8226 leukemia, -58.6% [100 µM] (active); in the assay with OVCAR-8 ovarian it was -79.5% [100 µM] (active); in the assay on OVCAR-5 ovarian, -92.8% [100 µM] (active); in the assay on OVCAR-4 ovarian, -82.7% [100 µM] (active); in the assay on SK-OV-3 ovarian, -100% [100 µM] (active). Besides, the growth is -71.5% [100 µM] (active) in the assay on IGROV1 ovarian, -96.5% [100 µM] (active) in the assay with OVCAR-3 ovarian, -2.17% [100 µM] (active) in the assay on HS 578T breast and 7.32% [100 µM] (active) in the assay with NCI/ADR-RES ovarian.
`O=C(/C=C1\C(=O)N(Cc2ccc([N+](=O)[O-])cc2)c2ccccc21)c1ccc(OCCN2CCCC2)cc1`: the growth in the assay with SR leukemia was -19% (active); in the assay on RPMI-8226 leukemia it was 28.4%; with OVCAR-8 ovarian, 66%; in the assay on OVCAR-5 ovarian, 77.3%; in the assay on OVCAR-4 ovarian, 64.9%; with SK-OV-3 ovarian, 102%. Further, the growth was 74.9% in the assay on IGROV1 ovarian, 62.7% in the assay with OVCAR-3 ovarian, 50.1% with HS 578T breast and 75.6% in the assay with NCI/ADR-RES ovarian.
Consider `CC1=NN(c2cccc(Cl)c2)C(=O)/C1=C\c1cn(-c2nc(N3CCOCC3)nc(N3CCOCC3)n2)c2ccccc12`, for which the growth in the assay on SR leukemia was 100%; in the assay with RPMI-8226 leukemia, 98.3%; in the assay with OVCAR-8 ovarian it was 107%; in the assay with OVCAR-5 ovarian, 103%; in the assay on OVCAR-4 ovarian it was 105%; in the assay on SK-OV-3 ovarian, 109%. The growth is 106% with IGROV1 ovarian, 106% in the assay on OVCAR-3 ovarian, 104% in the assay with HS 578T breast and 103% in the assay with NCI/ADR-RES ovarian.
Turning to `COc1cc(-c2nn(-c3ccc(NC(=O)c4ccc(Cl)c(Cl)c4)cc3)cc2-c2ccncc2)ccc1Cl`, the growth in the assay with SR leukemia is 11.3%; with RPMI-8226 leukemia, 4.1% (active); in the assay with OVCAR-8 ovarian, 31.4%; in the assay with OVCAR-5 ovarian it was 81.8%; in the assay with OVCAR-4 ovarian, 57%; in the assay on SK-OV-3 ovarian, 94.4%. The growth in the assay on IGROV1 ovarian was 96.3%; in the assay on OVCAR-3 ovarian it was 68.4%; in the assay on HS 578T breast it was -23.7% (active); in the assay on NCI/ADR-RES ovarian it was 72.5%.
For the compound `O=[N+]([O-])c1ccc(-c2ncc(-c3ccc(O)cc3O)[nH]2)cc1`, the growth in the assay on SR leukemia was -28.9% (active); with RPMI-8226 leukemia, 74.1%; with OVCAR-8 ovarian, 101%; in the assay with OVCAR-5 ovarian it was 125%; in the assay with OVCAR-4 ovarian, 104%; in the assay with SK-OV-3 ovarian it was 116%. The growth in the assay on IGROV1 ovarian is 97.6%; in the assay on OVCAR-3 ovarian, 105%; in the assay on HS 578T breast, 70.9%; in the assay on NCI/ADR-RES ovarian, 115%.
Consider `Nc1ncn([C@@H]2O[C@H](CO)[C@@H](O)C2(F)F)c(=O)n1`, for which the growth in the assay on SR leukemia is 15%; in the assay on RPMI-8226 leukemia it was 39.2%; in the assay with OVCAR-8 ovarian it was 49.8%; in the assay on OVCAR-5 ovarian, 87%; in the assay with OVCAR-4 ovarian, 94.9%; in the assay on SK-OV-3 ovarian, 71.1%. For the same compound, the growth in the assay with IGROV1 ovarian was 56.8%; with OVCAR-3 ovarian it was 70.6%; in the assay with HS 578T breast it was 90.4%; in the assay on NCI/ADR-RES ovarian, 42.1%.
For the compound `O=C1/C(=N\c2cc(=O)[nH]n2S(=O)(=O)c2ccccc2)Nc2ccccc21`, the growth is 89.7% in the assay with SR leukemia; 95.2% with RPMI-8226 leukemia; 102% with OVCAR-8 ovarian; 105% in the assay on OVCAR-5 ovarian; 98.4% in the assay on OVCAR-4 ovarian; 105% in the assay on SK-OV-3 ovarian. Also, the growth with IGROV1 ovarian is 100%; in the assay on OVCAR-3 ovarian, 104%; in the assay on HS 578T breast it was 91%; with NCI/ADR-RES ovarian, 101%.
On to `COc1cc2c(/C=C3\C(=O)Nc4ccc(Br)cc43)c(Cl)n(C)c2cc1C`, for which the growth in the assay on SR leukemia was 0.77% (active); with RPMI-8226 leukemia, 0.149% (active); in the assay on OVCAR-8 ovarian, 17.8%; with OVCAR-5 ovarian, 13.4%; in the assay on OVCAR-4 ovarian, 45.6%; in the assay with SK-OV-3 ovarian it was 24.7%. Further, the growth in the assay with IGROV1 ovarian is -10.2% (active); with OVCAR-3 ovarian, -23.5% (active); in the assay with HS 578T breast, 40.2%; in the assay with NCI/ADR-RES ovarian, -17.7% (active).
For `CC(=O)N1CCN(CCNC(=O)n2cc(-c3ccncc3)c(-c3cc(O)cc(Cl)c3)n2)CC1`, the growth with SR leukemia was 16.7%; in the assay with RPMI-8226 leukemia it was 44.9%; in the assay with OVCAR-8 ovarian, 66%; with OVCAR-5 ovarian, 110%; in the assay with OVCAR-4 ovarian, 116%; in the assay on SK-OV-3 ovarian, 101%. The growth in the assay with IGROV1 ovarian was 76.2%; in the assay with OVCAR-3 ovarian, 102%; with HS 578T breast, 91.9%; with NCI/ADR-RES ovarian, 101%.
As to `CCCNC(=O)Oc1ccc(/C(=C(/C)Cc2ccc(OC)cc2)c2ccc(OCCN3CCCCC3)cc2)cc1`, the growth in the assay with SR leukemia was 3.39% (active); in the assay on RPMI-8226 leukemia, 77.5%; in the assay with OVCAR-8 ovarian it was 91.1%; in the assay with OVCAR-5 ovarian, 94.9%; in the assay on OVCAR-4 ovarian, 87.3%; with SK-OV-3 ovarian it was 90.2%. For the same compound, the growth with IGROV1 ovarian is 98.4%; with OVCAR-3 ovarian it was 88.6%; with HS 578T breast, 71.7%; with NCI/ADR-RES ovarian it was 84.4%.
With `C[C@H]1C[C@@H](n2cnc3c(N)nccc32)[C@H](O)[C@@H]1O`, the growth with SR leukemia is -54.1% (active); in the assay on RPMI-8226 leukemia, 117%; in the assay on OVCAR-8 ovarian it was 99%; in the assay with OVCAR-5 ovarian, 103%; in the assay with OVCAR-4 ovarian, 110%; with SK-OV-3 ovarian, 117%. Further, the growth in the assay on IGROV1 ovarian is 560%; in the assay on OVCAR-3 ovarian, 120%; in the assay on HS 578T breast, 109%; in the assay with NCI/ADR-RES ovarian, 128%.
Consider `CC(CCN1CCN(CCC(C)CC(C)(C)C)C1CC(C)CC(C)(C)C)CC(C)(C)C` (stereo not given), for which the growth with SR leukemia is 5.62% (active); with RPMI-8226 leukemia it was 76.4%; in the assay with OVCAR-8 ovarian, 89.8%; in the assay with OVCAR-5 ovarian, 90.4%; in the assay on OVCAR-4 ovarian, 98.2%; with SK-OV-3 ovarian, 96.4%. Further, the growth was 81.7% in the assay on IGROV1 ovarian, 73.3% in the assay on OVCAR-3 ovarian, 112% with HS 578T breast and 98.3% in the assay with NCI/ADR-RES ovarian.
